Experimental findings from paper PMC7862700, “An all-to-all approach to the identification of sequence-specific readers for epigenetic DNA modifications on cytosine” are described below.

What all share (experiment): DAPPL (digital affinity profiling via proximity ligation, sequencing); 10 mM Tris-HCl pH 7.5, 50 mM NaCl, 1 mM DTT, 4% glycerol, room temperature, 30 min; GST-TFs on glutathione beads, 16-mer random dsDNA library, 0.1% formaldehyde crosslink after washing; high values mean tight binding
What all share (details): protein: recombinant; tags: N-terminal GST; dsDNA, one strand shown

In one assay the target is T1, FLI1 (Homo sapiens, UniProt Q01543 1-452).
T1 sequence: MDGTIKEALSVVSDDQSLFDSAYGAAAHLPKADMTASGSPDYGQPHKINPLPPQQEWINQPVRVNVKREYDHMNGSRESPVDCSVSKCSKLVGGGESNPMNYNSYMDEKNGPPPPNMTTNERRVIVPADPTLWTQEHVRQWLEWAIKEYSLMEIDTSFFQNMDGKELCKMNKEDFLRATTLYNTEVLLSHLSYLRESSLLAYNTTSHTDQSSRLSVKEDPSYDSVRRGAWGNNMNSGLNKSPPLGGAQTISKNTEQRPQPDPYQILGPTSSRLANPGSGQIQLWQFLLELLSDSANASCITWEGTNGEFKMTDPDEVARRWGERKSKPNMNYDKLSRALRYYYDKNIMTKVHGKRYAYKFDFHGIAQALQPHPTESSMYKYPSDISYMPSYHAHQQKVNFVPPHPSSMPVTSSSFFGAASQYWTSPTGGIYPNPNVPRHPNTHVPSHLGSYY
The method, boiled down: (§1)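 GST fusions of human transcription factors were expressed in yeast and captured with glutathione beads. Once given DNA barcodes and pooled alongside a tag-only sample, they were incubated for 30 min at room temperature with 200 nmole of a random double-stranded 16-mer DNA library in Tris/NaCl/DTT/glycerol buffer, then washed, crosslinked (0.1% formaldehyde), proximity-ligated, PCR-amplified and sequenced on an Illumina NextSeq500. The binding signal of each hexamer is its read frequency for a factor divided by its frequency for the tag-only sample.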

The next assay has as its target T2, ELK1 (Homo sapiens, UniProt P19419 1-428).
T2 sequence: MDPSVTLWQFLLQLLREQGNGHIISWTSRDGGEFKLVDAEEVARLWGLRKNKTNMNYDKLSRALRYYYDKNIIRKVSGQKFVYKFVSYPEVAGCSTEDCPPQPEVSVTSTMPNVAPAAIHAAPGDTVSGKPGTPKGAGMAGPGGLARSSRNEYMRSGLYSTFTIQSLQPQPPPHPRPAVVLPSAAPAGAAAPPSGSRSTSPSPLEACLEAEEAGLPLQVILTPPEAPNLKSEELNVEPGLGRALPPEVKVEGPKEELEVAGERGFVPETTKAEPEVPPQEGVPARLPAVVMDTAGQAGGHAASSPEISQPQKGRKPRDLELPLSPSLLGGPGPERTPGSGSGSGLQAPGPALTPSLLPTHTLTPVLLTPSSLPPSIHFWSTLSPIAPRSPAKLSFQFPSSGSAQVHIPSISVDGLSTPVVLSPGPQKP
The method, boiled down:
as §1

For a further assay, the target named is T3, GABPA (Homo sapiens, UniProt Q06546 1-454).
T3 sequence: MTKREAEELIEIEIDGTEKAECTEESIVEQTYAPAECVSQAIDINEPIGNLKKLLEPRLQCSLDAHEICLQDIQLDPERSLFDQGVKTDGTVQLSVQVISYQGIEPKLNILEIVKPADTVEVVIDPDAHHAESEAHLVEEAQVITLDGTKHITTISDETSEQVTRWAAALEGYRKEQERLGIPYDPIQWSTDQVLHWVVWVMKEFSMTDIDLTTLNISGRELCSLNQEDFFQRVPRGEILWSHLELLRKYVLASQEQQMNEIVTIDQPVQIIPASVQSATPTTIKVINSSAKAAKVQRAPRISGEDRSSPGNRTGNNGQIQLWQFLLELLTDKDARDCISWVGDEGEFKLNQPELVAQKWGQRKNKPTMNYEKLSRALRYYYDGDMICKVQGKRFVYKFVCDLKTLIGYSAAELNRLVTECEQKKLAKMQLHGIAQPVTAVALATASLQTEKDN
The method, boiled down: as §1

The target in a further assay is T4, ERG (Homo sapiens, UniProt P11308 1-479).
T4 sequence: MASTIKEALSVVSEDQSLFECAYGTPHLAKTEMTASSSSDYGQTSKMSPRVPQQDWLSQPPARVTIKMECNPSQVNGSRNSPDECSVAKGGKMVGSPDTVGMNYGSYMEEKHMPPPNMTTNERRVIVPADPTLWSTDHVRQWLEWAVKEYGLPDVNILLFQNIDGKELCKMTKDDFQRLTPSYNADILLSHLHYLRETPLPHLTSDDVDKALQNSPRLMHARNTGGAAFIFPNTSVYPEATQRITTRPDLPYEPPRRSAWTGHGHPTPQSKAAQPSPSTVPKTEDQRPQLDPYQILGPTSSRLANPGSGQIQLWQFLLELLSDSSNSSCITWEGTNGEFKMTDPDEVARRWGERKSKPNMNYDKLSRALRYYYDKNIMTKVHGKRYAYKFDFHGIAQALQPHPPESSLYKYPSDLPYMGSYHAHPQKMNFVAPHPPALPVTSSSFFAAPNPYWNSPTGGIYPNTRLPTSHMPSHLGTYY
The method, boiled down:
as §1

The next assay has as its target ELF1 (Homo sapiens, UniProt P32519 1-619). Put shortly: as §1
A further assay deals with T5, EHF (Homo sapiens, UniProt Q9NZC4 1-300).
T5 sequence: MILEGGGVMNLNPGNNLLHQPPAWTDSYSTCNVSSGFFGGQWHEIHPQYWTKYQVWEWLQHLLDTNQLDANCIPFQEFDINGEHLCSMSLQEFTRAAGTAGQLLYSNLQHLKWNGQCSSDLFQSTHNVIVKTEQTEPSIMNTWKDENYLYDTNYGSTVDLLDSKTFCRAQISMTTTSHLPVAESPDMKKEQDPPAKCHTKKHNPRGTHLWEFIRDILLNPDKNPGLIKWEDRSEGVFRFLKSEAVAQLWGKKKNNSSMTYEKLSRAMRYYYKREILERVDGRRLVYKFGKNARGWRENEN
The method, boiled down: as §1

The target of the next assay is SPI1 (Homo sapiens, UniProt P17947 1-270). The method, boiled down:
as §1

The target of the next assay is SPIB (Homo sapiens, UniProt Q01892 1-262). Put shortly: as §1
A further assay has as its target T6, ELK3 (Homo sapiens, UniProt P41970 1-407).
T6 sequence: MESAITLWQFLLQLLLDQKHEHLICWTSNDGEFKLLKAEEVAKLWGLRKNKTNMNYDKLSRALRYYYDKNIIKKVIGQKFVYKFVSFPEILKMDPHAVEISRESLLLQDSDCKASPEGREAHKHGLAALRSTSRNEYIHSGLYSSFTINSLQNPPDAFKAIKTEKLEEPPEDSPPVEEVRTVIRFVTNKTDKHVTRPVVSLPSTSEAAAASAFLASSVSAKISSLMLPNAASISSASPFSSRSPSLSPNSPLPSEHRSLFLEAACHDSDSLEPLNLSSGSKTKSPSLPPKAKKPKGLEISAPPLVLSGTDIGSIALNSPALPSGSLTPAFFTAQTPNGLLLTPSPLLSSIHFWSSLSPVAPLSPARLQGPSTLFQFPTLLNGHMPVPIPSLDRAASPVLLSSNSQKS
Put shortly:
as §1

Chain of ELF1 (P32519 whole entry): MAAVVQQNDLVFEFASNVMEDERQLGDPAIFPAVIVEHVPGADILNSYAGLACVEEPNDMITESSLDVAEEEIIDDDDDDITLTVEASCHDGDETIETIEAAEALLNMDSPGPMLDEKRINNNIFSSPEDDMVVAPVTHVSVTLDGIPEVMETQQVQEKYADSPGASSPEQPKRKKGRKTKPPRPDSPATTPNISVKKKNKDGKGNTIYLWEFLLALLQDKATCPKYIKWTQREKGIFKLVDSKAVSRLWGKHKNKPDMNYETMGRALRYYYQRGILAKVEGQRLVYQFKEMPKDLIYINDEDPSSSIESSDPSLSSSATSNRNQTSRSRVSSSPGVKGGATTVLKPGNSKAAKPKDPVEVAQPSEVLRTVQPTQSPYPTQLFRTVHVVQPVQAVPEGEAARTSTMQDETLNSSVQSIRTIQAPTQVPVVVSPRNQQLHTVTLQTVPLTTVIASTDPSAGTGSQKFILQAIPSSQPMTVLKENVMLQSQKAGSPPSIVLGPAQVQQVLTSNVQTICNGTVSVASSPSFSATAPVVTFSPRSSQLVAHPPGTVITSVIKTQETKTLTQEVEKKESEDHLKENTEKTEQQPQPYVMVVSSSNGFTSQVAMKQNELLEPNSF
Chain of SPIB (Q01892 whole entry): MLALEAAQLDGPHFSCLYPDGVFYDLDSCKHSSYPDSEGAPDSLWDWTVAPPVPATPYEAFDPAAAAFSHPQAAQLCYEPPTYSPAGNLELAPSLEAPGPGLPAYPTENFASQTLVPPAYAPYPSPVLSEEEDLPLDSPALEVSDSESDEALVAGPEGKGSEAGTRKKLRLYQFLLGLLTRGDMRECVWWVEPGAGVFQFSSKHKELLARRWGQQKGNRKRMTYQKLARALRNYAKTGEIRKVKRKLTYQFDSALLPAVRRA

Regarding TCTGCC, the binding signal with FLI1 is 1.49 fold enrichment (6-mer frequency, TF over GST control); with ELK1, 1.36 fold enrichment (6-mer frequency, TF over GST control); with GABPA it was 1.51 fold enrichment (6-mer frequency, TF over GST control); with ERG, 1.49 fold enrichment (6-mer frequency, TF over GST control); in the assay with ELF1, 1.54 fold enrichment (6-mer frequency, TF over GST control); with EHF, 1.37 fold enrichment (6-mer frequency, TF over GST control). The binding signal in the assay with SPI1 is 1.37 fold enrichment (6-mer frequency, TF over GST control); with SPIB, 1.32 fold enrichment (6-mer frequency, TF over GST control); in the assay with ELK3, 1.18 fold enrichment (6-mer frequency, TF over GST control).

For the sequence CAATTA, the binding signal is 1.05 fold enrichment (6-mer frequency, TF over GST control) with FLI1; 1.11 fold enrichment (6-mer frequency, TF over GST control) in the assay with ELK1; 1.1 fold enrichment (6-mer frequency, TF over GST control) with GABPA; 1.05 fold enrichment (6-mer frequency, TF over GST control) with ERG; 1.1 fold enrichment (6-mer frequency, TF over GST control) with ELF1; 1.07 fold enrichment (6-mer frequency, TF over GST control) in the assay with EHF. In addition, the binding signal is 1.15 fold enrichment (6-mer frequency, TF over GST control) with SPI1; 1.16 fold enrichment (6-mer frequency, TF over GST control) with SPIB; 1.05 fold enrichment (6-mer frequency, TF over GST control) with ELK3.

In the case of CTGACT, the binding signal with FLI1 is 1.25 fold enrichment (6-mer frequency, TF over GST control); with ELK1 it was 1.26 fold enrichment (6-mer frequency, TF over GST control); with GABPA, 1.29 fold enrichment (6-mer frequency, TF over GST control); in the assay with ERG, 1.22 fold enrichment (6-mer frequency, TF over GST control); in the assay with ELF1, 1.32 fold enrichment (6-mer frequency, TF over GST control); in the assay with EHF, 1.31 fold enrichment (6-mer frequency, TF over GST control). Also, the binding signal in the assay with SPI1 was 1.27 fold enrichment (6-mer frequency, TF over GST control); with SPIB, 1.43 fold enrichment (6-mer frequency, TF over GST control); with ELK3 it was 1.26 fold enrichment (6-mer frequency, TF over GST control).

For TGGCTT, the binding signal with FLI1 is 1.27 fold enrichment (6-mer frequency, TF over GST control); with ELK1, 1.21 fold enrichment (6-mer frequency, TF over GST control); in the assay with GABPA, 1.33 fold enrichment (6-mer frequency, TF over GST control); in the assay with ERG, 1.31 fold enrichment (6-mer frequency, TF over GST control); with ELF1, 1.28 fold enrichment (6-mer frequency, TF over GST control); with EHF, 1.26 fold enrichment (6-mer frequency, TF over GST control). For the same sequence, the binding signal was 1.24 fold enrichment (6-mer frequency, TF over GST control) with SPI1; 1.26 fold enrichment (6-mer frequency, TF over GST control) in the assay with SPIB; 1.23 fold enrichment (6-mer frequency, TF over GST control) with ELK3.

CTTAGG: the binding signal with FLI1 is 1.1 fold enrichment (6-mer frequency, TF over GST control); with ELK1 it was 1.12 fold enrichment (6-mer frequency, TF over GST control); with GABPA, 1.15 fold enrichment (6-mer frequency, TF over GST control); with ERG, 1.19 fold enrichment (6-mer frequency, TF over GST control); with ELF1 it was 1.17 fold enrichment (6-mer frequency, TF over GST control); with EHF it was 1.14 fold enrichment (6-mer frequency, TF over GST control). For the same sequence, the binding signal in the assay with SPI1 was 1.09 fold enrichment (6-mer frequency, TF over GST control); in the assay with SPIB it was 1.08 fold enrichment (6-mer frequency, TF over GST control); with ELK3, 1.05 fold enrichment (6-mer frequency, TF over GST control).

As to CTCATT, the binding signal was 1.45 fold enrichment (6-mer frequency, TF over GST control) with FLI1; 1.32 fold enrichment (6-mer frequency, TF over GST control) with ELK1; 1.44 fold enrichment (6-mer frequency, TF over GST control) with GABPA; 1.38 fold enrichment (6-mer frequency, TF over GST control) with ERG; 1.55 fold enrichment (6-mer frequency, TF over GST control) in the assay with ELF1; 1.57 fold enrichment (6-mer frequency, TF over GST control) with EHF. Moreover, the binding signal was 1.82 fold enrichment (6-mer frequency, TF over GST control) with SPI1; 1.61 fold enrichment (6-mer frequency, TF over GST control) with SPIB; 1.12 fold enrichment (6-mer frequency, TF over GST control) with ELK3.

Regarding TACTAC, the binding signal with FLI1 is 1.29 fold enrichment (6-mer frequency, TF over GST control); in the assay with ELK1 it was 1.35 fold enrichment (6-mer frequency, TF over GST control); with GABPA, 1.31 fold enrichment (6-mer frequency, TF over GST control); with ERG, 1.24 fold enrichment (6-mer frequency, TF over GST control); with ELF1, 1.39 fold enrichment (6-mer frequency, TF over GST control); with EHF, 1.36 fold enrichment (6-mer frequency, TF over GST control). Further, the binding signal in the assay with SPI1 is 1.2 fold enrichment (6-mer frequency, TF over GST control); in the assay with SPIB it was 1.41 fold enrichment (6-mer frequency, TF over GST control); with ELK3 it was 1.2 fold enrichment (6-mer frequency, TF over GST control).

As to GTAAAA, the binding signal was 1.05 fold enrichment (6-mer frequency, TF over GST control) with FLI1; 1 fold enrichment (6-mer frequency, TF over GST control) with ELK1; 1.18 fold enrichment (6-mer frequency, TF over GST control) with GABPA; 1.14 fold enrichment (6-mer frequency, TF over GST control) with ERG; 1.13 fold enrichment (6-mer frequency, TF over GST control) in the assay with ELF1; 1.16 fold enrichment (6-mer frequency, TF over GST control) with EHF. The binding signal with SPI1 was 1.3 fold enrichment (6-mer frequency, TF over GST control); with SPIB, 1.1 fold enrichment (6-mer frequency, TF over GST control); in the assay with ELK3, 1.11 fold enrichment (6-mer frequency, TF over GST control).
